# In the supplement of paper PMC8047044:
# System: Neuro-2a
# Assay: neurite formation score, plate-normalized to DMSO control mean 5.04 (score (0-8 scale)); higher = more or longer neurites
# Settings: 0.1 µM
# Experimental: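 Neuro-2a mouse neuroblastoma cells in PLL-coated 96-well plates were pre-treated for 1 h in DMEM(+) with each kinase inhibitor at 0.1 µM, then switched to serum-free DMEM(-) with inhibitor to induce neurite outgrowth and fixed about 2-3 h later. Three blinded observers scored neurite formation from 0 (no neurites) to 8 (long neurites on almost all cells).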
row,SMILES,neurite formation score
1,COc1cc2nccc(Oc3ccc(NC(=O)C4(C(=O)Nc5ccc(F)cc5)CC4)cc3)c2cc1OC [Cabozantinib malate (XL184)],4.92
2,COc1ccc(CNc2nc(N(CCO)CCO)nc3c2ncn3C(C)C)cc1,4.04
3,COc1c(OCCCN2CCOCC2)ccc2c3n(c(=NC(=O)c4cnc(N)nc4)nc12)CCN3 [BAY 80-6946 (Copanlisib)],4.76
4,CS(=O)(=O)CCNCc1ccc(-c2ccc3ncnc(Nc4ccc(OCc5cccc(F)c5)c(Cl)c4)c3c2)o1 [Lapatinib],4.88
5,CN1CCN(C2CCN(C(=O)Nc3cc(Oc4ccc(NC(=O)C5(C(=O)Nc6ccc(F)cc6)CC5)c(F)c4)ccn3)CC2)CC1 [Golvatinib (E7050)],3.76
6,O=C(c1ccc(Nc2nccc(-c3cc4ccccc4s3)n2)cc1)N1CCC(N2CCCC2)CC1 [IKK-16 (IKK Inhibitor VII)],3.75
7,Fc1cc(-c2cccc3ncc(-c4cnn(C5CCNCC5)c4)nc23)cc(F)c1CN1CCOCC1,4.09
8,N#C/C(=C\c1ccc(O)c(O)c1)C(=O)NCc1ccccc1,4.58
9,"CO[C@H]1C[C@@H]2CC[C@@H](C)[C@@](O)(O2)C(=O)C(=O)N2CCCC[C@H]2C(=O)O[C@H]([C@H](C)C[C@@H]2CC[C@@H](OP(C)(C)=O)[C@H](OC)C2)CC(=O)[C@H](C)/C=C(\C)[C@@H](O)[C@@H](OC)C(=O)[C@H](C)C[C@H](C)/C=C/C=C/C=C/1C [Ridaforolimus (Deforolimus, MK-8669)]",1.42
10,N=C(N)NCCC(=O)O [3-Guanidinopropionic Acid],4.75
11,CCNC(=O)Nc1ccc(-c2nc3c(c(N4CCOC[C@@H]4C)n2)CCN(C2COC2)C3)cc1,3.71
12,CC(C)CC(=O)Nc1n[nH]c2c1CN(C(=O)C1CCN(C)CC1)C2(C)C,4.54
13,N#C/C(=C(/N)Sc1ccc(N)cc1)c1ccccc1C(F)(F)F,4.71
14,CCCCCCCCCCCCCCCCCCOP(=O)([O-])OC1CC[N+](C)(C)CC1 [Perifosine],4.88
15,O=C1C(c2c(O)[nH]c3ccccc23)=Nc2ccccc21 [Indirubin],4.42
16,COc1cc(N2CCOCC2)ccc1Nc1ncc(F)c(Nc2ccccc2NS(C)(=O)=O)n1,4.75
17,CCCCCCCCCCCCCCCc1cccc(O)c1C(=O)O [Anacardic acid],4.92

row,SMILES,neurite formation score
1,C=CC(=O)N1CCC(Oc2cc3c(Nc4ccc(Cl)c(Cl)c4F)ncnc3cc2OC)CC1 [Poziotinib],3.76
2,CCOc1cc2ncc(C#N)c(Nc3ccc(F)c(Cl)c3)c2cc1NC(=O)/C=C/CN(C)C [Pelitinib (EKB-569)],4.38
3,C[C@H]1Oc2cc(cnc2N)-c2c(nn(C)c2C#N)CN(C)C(=O)c2ccc(F)cc21,5.08
4,C#Cc1cccc(Nc2ncnc3cc(OC)c(OCCCCCCC(=O)NO)cc23)c1,4.25
5,Nc1ncnc2c1c(-c1cnc3[nH]ccc3c1)nn2C1CCCC1,4.42
6,C=CC(=O)Nc1ccc2ncnc(Nc3ccc(OCc4cccc(F)c4)c(Cl)c3)c2c1,4.21
7,CO[C@H]1C[C@@H]2CC[C@@H](C)[C@@](O)(O2)C(=O)C(=O)N2CCCC[C@H]2C(=O)O[C@H]([C@H](C)C[C@@H]2CC[C@@H](OC(=O)C(C)(CO)CO)[C@H](OC)C2)CC(=O)[C@H](C)/C=C(\C)[C@@H](O)[C@@H](OC)C(=O)[C@H](C)C[C@H](C)/C=C/C=C/C=C/1C [Temsirolimus],4.21
8,Cc1[nH]c2ccccc2c1C1=C(NCCc2ccc(F)cc2)C(=O)N(C)C1=O,2.42
9,C=CCc1ccc(O)c(-c2ccc(O)c(CC=C)c2)c1 [Honokiol],2.76
10,CCN1C(=CC(C)=O)Sc2ccc(OC)cc21,4.92
11,NC(=O)c1ccc(-c2nc(-c3ccc4c(c3)OCCO4)c(-c3ccccn3)[nH]2)cc1,4.92
12,Cc1ccc(-n2nc(C(C)(C)C)cc2NC(=O)Nc2ccc(OCCN3CCOCC3)c3ccccc23)cc1 [BIRB 796 (Doramapimod)],4.21
13,CCCCOc1c(C(=O)c2c(F)cc(C)cc2F)c[nH]c2nncc1-2,4.92
14,CC(C)NC[C@@H](C(=O)N1CCN(c2ncnc3c2[C@H](C)C[C@H]3O)CC1)c1ccc(Cl)cc1,5.04
15,C=CC(=O)Nc1cccc(Nc2nc(Nc3ccc(NC4CN(CCF)C4)cc3OC)ncc2C(F)(F)F)c1,4.08
16,"Cc1[nH]c(/C=C2\C(=O)Nc3ccccc32)c(C)c1CCC(=O)O [TSU-68 (SU6668,Orantinib)]",4.54
